Data published in PubChem BioAssay (EPA / NIEHS).
Inconclusive results are not listed. Calls of active or inactive are those of the source. The calls were made as follows, unless noted: active = hit-call score of the fitted dose curve at least 0.9, where 1 is the maximum; inconclusive = response in the unintended direction; inactive = score below 0.9.

What was measured:
[1] = target: human CYP1A2, CYP1A2 (gene 1544) (UniProt P05177); assay: NVS_ADME_hCYP1A2: NovaScreen (NVS) CYP450-related Enzyme Activity (ADME) Assay for human CYP1A2 (AID 2283102);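 as to AC50: potency for inhibition since loss of fluorescence marks reduced CYP1A2 activity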
Chain of human CYP1A2, CYP1A2 (gene 1544) (P05177 whole entry, looked up): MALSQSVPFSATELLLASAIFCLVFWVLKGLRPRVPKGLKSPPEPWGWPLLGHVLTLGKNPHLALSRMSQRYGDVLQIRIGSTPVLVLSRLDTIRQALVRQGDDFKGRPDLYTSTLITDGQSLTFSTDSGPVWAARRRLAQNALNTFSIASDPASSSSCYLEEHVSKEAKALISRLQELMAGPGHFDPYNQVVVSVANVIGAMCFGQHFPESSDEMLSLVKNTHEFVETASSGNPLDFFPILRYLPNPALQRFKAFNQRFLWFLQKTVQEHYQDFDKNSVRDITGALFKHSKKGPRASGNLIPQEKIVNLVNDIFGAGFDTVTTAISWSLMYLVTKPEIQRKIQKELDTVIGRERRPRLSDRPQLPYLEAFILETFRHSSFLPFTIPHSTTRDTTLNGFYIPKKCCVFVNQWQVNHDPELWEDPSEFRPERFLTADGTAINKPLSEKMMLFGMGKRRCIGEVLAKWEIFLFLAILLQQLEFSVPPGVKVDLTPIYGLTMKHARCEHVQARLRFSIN
In short: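 Fluorescence-intensity enzyme activity read-out, taken 0.5 h post-dosing, using insect-cell-derived recombinant CYP1A2 and specific fluorescent substrate. Acetonitrile served as negative control/baseline. Single-concentration duplicate screen at 10 uM, then concentration-response follow-up.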

[2] = target: human CYP2C9, CYP2C9 (gene 1559) (UniProt P11712); assay: NVS_ADME_hCYP2C9: NovaScreen (NVS) CYP450-related Enzyme Activity (ADME) Assay for human CYP2C9 (AID 2283108)
Chain of human CYP2C9, CYP2C9 (gene 1559) (P11712 whole entry, looked up): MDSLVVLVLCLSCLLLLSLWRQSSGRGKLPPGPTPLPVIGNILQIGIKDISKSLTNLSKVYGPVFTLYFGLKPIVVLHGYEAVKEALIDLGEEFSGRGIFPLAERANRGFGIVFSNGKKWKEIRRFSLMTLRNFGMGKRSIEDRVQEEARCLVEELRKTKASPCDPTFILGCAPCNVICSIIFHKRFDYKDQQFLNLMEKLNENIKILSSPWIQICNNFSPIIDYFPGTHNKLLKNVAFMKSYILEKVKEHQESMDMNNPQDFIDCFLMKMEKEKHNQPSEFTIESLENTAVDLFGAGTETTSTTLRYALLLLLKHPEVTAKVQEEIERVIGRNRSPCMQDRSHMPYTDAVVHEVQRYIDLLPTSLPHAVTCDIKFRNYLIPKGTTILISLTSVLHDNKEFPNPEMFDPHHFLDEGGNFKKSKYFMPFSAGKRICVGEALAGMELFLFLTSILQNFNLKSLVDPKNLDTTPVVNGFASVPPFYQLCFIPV
In short: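 Fluorescence readout of CYP2C9 activity (SF9-expressed human enzyme) at 0.75 h. The primary screen used 10 uM in duplicate, with concentration-response follow-up for actives; acetonitrile was the negative control.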

[3] = target: rat CYP1A2, Cyp1a2 (gene 24297) (UniProt P04799); assay: NVS_ADME_rCYP1A2: NovaScreen (NVS) CYP450-related Enzyme Activity (ADME) Assay for rat CYP1A2 (AID 2283115)
Chain of rat CYP1A2, Cyp1a2 (gene 24297) (P04799 whole entry, looked up): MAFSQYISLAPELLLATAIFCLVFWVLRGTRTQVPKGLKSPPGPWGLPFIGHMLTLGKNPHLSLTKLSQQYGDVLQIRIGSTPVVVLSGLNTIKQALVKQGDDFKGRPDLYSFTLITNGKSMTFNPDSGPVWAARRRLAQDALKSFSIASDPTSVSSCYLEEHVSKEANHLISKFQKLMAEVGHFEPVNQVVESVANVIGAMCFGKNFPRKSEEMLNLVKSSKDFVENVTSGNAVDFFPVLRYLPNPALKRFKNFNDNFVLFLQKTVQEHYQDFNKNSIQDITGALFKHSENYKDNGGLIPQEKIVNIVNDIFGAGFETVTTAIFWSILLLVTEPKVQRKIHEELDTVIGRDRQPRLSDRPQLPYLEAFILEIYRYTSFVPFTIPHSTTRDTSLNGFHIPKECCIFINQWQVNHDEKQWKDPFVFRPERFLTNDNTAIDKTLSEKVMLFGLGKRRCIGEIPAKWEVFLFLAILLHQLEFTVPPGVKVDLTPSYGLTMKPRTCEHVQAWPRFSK
In short: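 Cell-free recombinant rat enzyme with fluorogenic substrate, read by fluorescence intensity 1 hour after dosing. Loss of signal versus acetonitrile negative control; primary screen at 10 uM in duplicate, actives followed in concentration series.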

[4] = target: rat CYP2D1, Cyp2d1 (gene 266684) (UniProt P10633); assay: NVS_ADME_rCYP2D1: NovaScreen (NVS) CYP450-related Enzyme Activity (ADME) Assay for rat CYP2D1 (AID 2283122)
Chain of rat CYP2D1, Cyp2d1 (gene 266684) (P10633 whole entry, looked up): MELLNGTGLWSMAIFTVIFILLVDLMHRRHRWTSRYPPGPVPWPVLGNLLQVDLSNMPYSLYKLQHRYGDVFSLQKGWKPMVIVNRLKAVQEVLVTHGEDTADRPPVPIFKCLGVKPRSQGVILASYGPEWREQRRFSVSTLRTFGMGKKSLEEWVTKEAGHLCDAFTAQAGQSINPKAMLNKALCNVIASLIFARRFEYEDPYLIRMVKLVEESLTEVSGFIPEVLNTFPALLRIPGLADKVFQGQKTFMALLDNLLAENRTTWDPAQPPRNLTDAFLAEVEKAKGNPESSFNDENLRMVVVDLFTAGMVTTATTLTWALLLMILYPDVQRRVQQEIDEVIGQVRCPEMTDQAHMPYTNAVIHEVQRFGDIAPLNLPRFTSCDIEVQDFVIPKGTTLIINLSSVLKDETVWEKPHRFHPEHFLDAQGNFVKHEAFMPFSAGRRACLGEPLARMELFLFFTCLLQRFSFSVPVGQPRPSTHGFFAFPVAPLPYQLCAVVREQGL
In short: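 Cell-free fluorescence enzyme-activity assay on extracted rat CYP2D1 protein, read 0.75 h after dosing. Primary screen in duplicate at 10 uM; qualifying chemicals then run in concentration-response to 20 uM max, loss-of-signal versus acetonitrile baseline.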

[5] = system: rat CYP3A1, gene 25642; assay: NVS_ADME_rCYP3A1: NovaScreen (NVS) CYP450-related Enzyme Activity (ADME) Assay for rat CYP3A1 (AID 2283126)
In short: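 Cell-free recombinant CYP assay with fluorescent substrate, read 0.5 h after dosing. Screened at 10 uM in duplicate, hits at up to 20 uM in concentration-response; loss of signal versus acetonitrile baseline.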

[6] = target: human AMP-activated Protein Kinase, alpha 1 (AMPKa1), PRKAA1 (gene 5562) (UniProt Q13131); assay: NVS_ENZ_hAMPKa1: NovaScreen (NVS) Enzymatic Assay for human AMP-activated Protein Kinase, alpha 1 (AMPKa1) (AID 2283130)
In short: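 Recombinant human AMPKα1 activity was measured cell-free by fluorescent substrate conversion with electrophoretic mobility-shift separation, 1 h after dosing. Duplicate single-point screening was at 25 uM; actives (≥30% inhibition) were retested in concentration-response up to 50 uM.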

[7] = target: Caspase-1 (Homo sapiens) (UniProt P29466); assay: NVS_ENZ_hCASP1: NovaScreen (NVS) Enzymatic Assay for human Caspase 1 (CASP1) (AID 2283132)
Chain of Caspase-1 (Homo sapiens) (P29466 whole entry, looked up): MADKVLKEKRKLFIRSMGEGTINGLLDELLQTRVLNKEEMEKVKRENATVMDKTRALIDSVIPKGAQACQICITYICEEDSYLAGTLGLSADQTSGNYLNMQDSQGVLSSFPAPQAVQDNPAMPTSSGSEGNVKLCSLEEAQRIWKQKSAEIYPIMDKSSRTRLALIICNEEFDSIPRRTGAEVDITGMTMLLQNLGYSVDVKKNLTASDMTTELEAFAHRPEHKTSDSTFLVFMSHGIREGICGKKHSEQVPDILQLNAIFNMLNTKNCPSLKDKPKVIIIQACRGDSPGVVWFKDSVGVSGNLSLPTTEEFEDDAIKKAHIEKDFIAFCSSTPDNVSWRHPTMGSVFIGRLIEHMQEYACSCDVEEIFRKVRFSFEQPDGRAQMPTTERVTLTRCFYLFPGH
In short: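 Cell-free enzymatic assay with E. coli-expressed recombinant protein; fluorescence intensity read 1 hour after dosing. Single-concentration duplicate screen at 25 uM, then concentration-response up to 50 uM; activity fitted relative to DMSO, loss of signal meaning inhibition.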

[8] = target: human CYP2C8, CYP2C8 (gene 1558) (UniProt P10632); assay: NVS_ADME_hCYP2C8: NovaScreen (NVS) CYP450-related Enzyme Activity (ADME) Assay for human CYP2C8 (AID 2283104; active = hit-call score of the fitted dose curve at least 0.9, where 1 is the maximum; inactive = score below 0.9)
In short: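 Recombinant human CYP2C8 with fluorogenic substrate, 0.5 h, fluorescence intensity; signal loss fitted versus acetonitrile. Screened in duplicate at 10 uM, then actives run in concentration-response up to 20 uM.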

[9] = target: human CYP2J2, CYP2J2 (gene 1573) (UniProt P51589); assay: NVS_ADME_hCYP2J2: NovaScreen (NVS) CYP450-related Enzyme Activity (ADME) Assay for human CYP2J2 (AID 2283106)
In short: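 Cell-free assay of recombinant CYP2J2 with a fluorogenic substrate, read 1 h after dosing; loss of signal versus acetonitrile. Primary screen at 10 uM in duplicate, then concentration-response up to 20 uM for chemicals passing threshold (e.g., 30% inhibition).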

[10] = target: rat CYP2A1, Cyp2a1 (gene 24894) (UniProt P11711); assay: NVS_ADME_rCYP2A1: NovaScreen (NVS) CYP450-related Enzyme Activity (ADME) Assay for rat CYP2A1 (AID 2283114; active = hit-call score of the fitted dose curve at least 0.9, where 1 is the maximum; inactive = score below 0.9)
Chain of rat CYP2A1, Cyp2a1 (gene 24894) (P11711 whole entry, looked up): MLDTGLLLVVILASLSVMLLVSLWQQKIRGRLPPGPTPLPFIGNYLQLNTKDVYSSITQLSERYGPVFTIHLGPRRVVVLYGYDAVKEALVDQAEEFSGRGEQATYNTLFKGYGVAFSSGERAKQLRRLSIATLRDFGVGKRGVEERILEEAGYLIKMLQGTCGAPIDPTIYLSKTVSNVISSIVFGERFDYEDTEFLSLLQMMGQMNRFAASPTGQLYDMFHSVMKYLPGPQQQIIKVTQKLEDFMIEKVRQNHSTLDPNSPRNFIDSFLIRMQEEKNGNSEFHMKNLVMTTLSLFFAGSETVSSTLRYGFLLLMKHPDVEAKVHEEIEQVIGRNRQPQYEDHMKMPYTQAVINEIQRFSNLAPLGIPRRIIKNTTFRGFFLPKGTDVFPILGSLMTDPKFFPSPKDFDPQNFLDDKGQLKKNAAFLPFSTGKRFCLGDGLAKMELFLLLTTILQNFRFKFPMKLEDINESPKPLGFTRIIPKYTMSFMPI
In short: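 Recombinant rat CYP2A1, cell-free, fluorogenic substrate turnover read by fluorescence intensity 0.75 h after dosing. Primary screen at 10 uM in duplicate; actives rerun as concentration-response up to 20 uM; loss of signal versus acetonitrile control.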

[11] = target: rat CYP2C11, Cyp2c11 (gene 29277) (UniProt P08683); assay: NVS_ADME_rCYP2C11: NovaScreen (NVS) CYP450-related Enzyme Activity (ADME) Assay for rat CYP2C11 (AID 2283118)
Chain of rat CYP2C11, Cyp2c11 (gene 29277) (P08683 whole entry, looked up): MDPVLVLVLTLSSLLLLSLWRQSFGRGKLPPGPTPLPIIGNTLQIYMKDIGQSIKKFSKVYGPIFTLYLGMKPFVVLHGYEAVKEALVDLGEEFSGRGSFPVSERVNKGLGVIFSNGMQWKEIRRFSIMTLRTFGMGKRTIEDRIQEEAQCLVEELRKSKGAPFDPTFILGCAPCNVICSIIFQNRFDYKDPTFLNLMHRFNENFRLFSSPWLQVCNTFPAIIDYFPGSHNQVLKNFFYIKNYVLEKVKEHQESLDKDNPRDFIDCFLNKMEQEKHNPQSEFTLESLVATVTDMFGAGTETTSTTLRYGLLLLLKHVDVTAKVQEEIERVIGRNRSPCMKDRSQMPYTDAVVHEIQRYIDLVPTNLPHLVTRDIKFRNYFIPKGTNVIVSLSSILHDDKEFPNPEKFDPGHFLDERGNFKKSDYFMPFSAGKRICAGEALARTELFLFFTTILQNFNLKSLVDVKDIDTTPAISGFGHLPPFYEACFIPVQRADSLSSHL
In short: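 Cell-free recombinant rat enzyme with fluorescent substrate; readout 0.33 h after dosing, loss of signal versus acetonitrile control. Initial duplicate single-point at 10 uM; actives rerun in concentration series.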

[12] = target: rat CYP2C12, Cyp2c12 (gene 25011) (UniProt P11510); assay: NVS_ADME_rCYP2C12: NovaScreen (NVS) CYP450-related Enzyme Activity (ADME) Assay for rat CYP2C12 (AID 2283119)
In short: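 Cell-free recombinant rat CYP2C12 activity read by fluorescence 0.5 h after dosing; loss of signal versus acetonitrile control. Primary screen in duplicate at 10 uM; actives then run in concentration-response format.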

[13] = system: rat CYP2C6, gene 293989; assay: NVS_ADME_rCYP2C6: NovaScreen (NVS) CYP450-related Enzyme Activity (ADME) Assay for rat CYP2C6 (AID 2283120)
In short: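 Cell-free recombinant rat CYP2C6 with fluorogenic substrate, read by fluorescence 1 h after dosing; acetonitrile as negative control. Primary screen at 10 uM in duplicate, actives then in concentration-response up to 20 uM.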

[14] = target: rat CYP2D2, Cyp2d26 (gene 25053) (UniProt P10634); assay: NVS_ADME_rCYP2D2: NovaScreen (NVS) CYP450-related Enzyme Activity (ADME) Assay for rat CYP2D2 (AID 2283124)
Chain of rat CYP2D2, Cyp2d26 (gene 25053) (P10634 whole entry, looked up): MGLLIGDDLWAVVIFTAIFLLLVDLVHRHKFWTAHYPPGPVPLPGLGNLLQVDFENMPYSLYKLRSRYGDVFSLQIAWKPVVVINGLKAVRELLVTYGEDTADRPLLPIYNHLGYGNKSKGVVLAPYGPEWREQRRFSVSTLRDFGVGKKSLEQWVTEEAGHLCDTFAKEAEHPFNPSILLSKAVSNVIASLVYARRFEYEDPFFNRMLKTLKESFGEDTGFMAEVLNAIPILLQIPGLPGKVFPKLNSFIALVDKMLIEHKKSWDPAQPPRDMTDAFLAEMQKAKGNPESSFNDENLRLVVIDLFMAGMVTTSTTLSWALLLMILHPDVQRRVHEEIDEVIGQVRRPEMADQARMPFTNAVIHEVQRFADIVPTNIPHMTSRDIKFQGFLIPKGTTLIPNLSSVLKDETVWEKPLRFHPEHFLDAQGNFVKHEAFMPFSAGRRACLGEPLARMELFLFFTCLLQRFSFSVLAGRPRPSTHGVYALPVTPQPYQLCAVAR
In short: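 Recombinant rat CYP2D2 in a cell-free fluorogenic activity assay, fluorescence read 0.75 h after dosing. Primary screen in duplicate at 10 uM; actives re-run singly in concentration-response to 20 uM, relative to acetonitrile.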

[15] = target: rat CYP3A2, Cyp3a2 (gene 266682) (UniProt P05183); assay: NVS_ADME_rCYP3A2: NovaScreen (NVS) CYP450-related Enzyme Activity (ADME) Assay for rat CYP3A2 (AID 2283128)
Chain of rat CYP3A2, Cyp3a2 (gene 266682) (P05183 whole entry, looked up): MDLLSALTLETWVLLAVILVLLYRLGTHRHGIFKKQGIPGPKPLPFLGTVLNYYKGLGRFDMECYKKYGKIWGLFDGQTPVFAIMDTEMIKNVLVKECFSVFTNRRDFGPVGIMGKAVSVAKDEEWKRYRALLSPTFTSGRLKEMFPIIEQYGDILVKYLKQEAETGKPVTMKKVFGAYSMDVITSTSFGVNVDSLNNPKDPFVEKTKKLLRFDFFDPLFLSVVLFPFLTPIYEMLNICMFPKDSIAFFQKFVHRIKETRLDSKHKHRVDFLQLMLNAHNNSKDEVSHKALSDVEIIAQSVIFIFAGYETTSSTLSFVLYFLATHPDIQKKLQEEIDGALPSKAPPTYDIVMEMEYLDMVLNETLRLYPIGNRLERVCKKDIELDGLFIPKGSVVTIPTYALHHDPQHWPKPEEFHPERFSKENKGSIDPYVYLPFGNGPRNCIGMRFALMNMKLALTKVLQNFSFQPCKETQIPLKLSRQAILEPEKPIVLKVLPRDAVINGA
In short: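 Cell-free rat CYP3A2 enzyme assay with fluorescent substrate, read 0.5 h after dosing. Primary duplicate screen at 10 uM; actives run in concentration-response up to 20 uM, relative to acetonitrile baseline.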

[16] = target: human CYP2D6, CYP2D6 (gene 1565) (UniProt P10635); assay: NVS_ADME_hCYP2D6: NovaScreen (NVS) CYP450-related Enzyme Activity (ADME) Assay for human CYP2D6 (AID 2283107)
Chain of human CYP2D6, CYP2D6 (gene 1565) (P10635 whole entry, looked up): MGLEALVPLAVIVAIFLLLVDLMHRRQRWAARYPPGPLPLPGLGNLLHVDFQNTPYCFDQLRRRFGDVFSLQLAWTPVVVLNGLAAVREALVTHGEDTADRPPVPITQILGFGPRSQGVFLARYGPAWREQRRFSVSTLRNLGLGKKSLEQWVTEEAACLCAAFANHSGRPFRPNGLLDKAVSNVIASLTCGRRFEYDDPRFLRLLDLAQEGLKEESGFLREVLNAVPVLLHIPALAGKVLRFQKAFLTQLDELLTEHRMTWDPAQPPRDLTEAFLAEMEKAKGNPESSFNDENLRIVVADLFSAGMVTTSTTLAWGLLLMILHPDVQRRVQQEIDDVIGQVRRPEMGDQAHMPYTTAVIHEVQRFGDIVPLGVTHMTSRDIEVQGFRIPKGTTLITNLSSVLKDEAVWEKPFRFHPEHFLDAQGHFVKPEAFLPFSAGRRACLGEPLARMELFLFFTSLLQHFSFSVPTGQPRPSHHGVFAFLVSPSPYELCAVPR
In short: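 Fluorescence intensity read 1 h post-dosing; insect-cell-expressed recombinant protein with fluorogenic substrate, no cells. Activity is scored as signal loss relative to acetonitrile baseline, first at a single 10 uM concentration in duplicate, then as concentration series for confirmed actives.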

[17] = target: human Acetylcholinesterase (AChE), ACHE (gene 43) (UniProt P22303); assay: NVS_ENZ_hAChE: NovaScreen (NVS) Enzymatic Assay for human Acetylcholinesterase (AChE) (AID 2283129)
In short: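 Cell-free colorimetric enzyme-activity assay; compounds read 0.33 hour after dosing, loss of signal vs DMSO baseline. Primary screen in duplicate at 25 uM single concentration, with active compounds retested in concentration series.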

[18] = target: Cytochrome P450 3A4 (Homo sapiens) (UniProt P08684); assay: NVS_ADME_hCYP3A4: NovaScreen (NVS) CYP450-related Enzyme Activity (ADME) Assay for human CYP3A4 (AID 2283110)
In short: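 Compounds were first screened in duplicate at 10 uM against recombinant CYP3A4 produced in insect cells, then actives were run in concentration series. Enzyme activity was measured by fluorescence after 0.33 hour, with acetonitrile as baseline.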

Measured: AC50

Cc1cc(C2CC2)nc(Nc2ccccc2)n1
inactive: [3] | [6] | [7]
active: [1] 2.87 µM | [2] 7 µM | [4] 6.96 µM | [5] 10.7 µM

CCOP(=S)(OCC)Oc1ccc2c(C)c(Cl)c(=O)oc2c1
inactive: [8] | [10] | [14]
active: [1] 1.17 µM | [9] 64.6 nM | [2] 0.798 µM | [11] 1.2 µM | [12] 0.799 µM | [13] 452 nM | [4] 0.854 µM | [5] 1.22 µM | [15] 0.83 µM

Nc1c(Cl)cc([N+](=O)[O-])cc1Cl
active: [1] 2.28 µM
inactive: [16]

CCCCOC(=O)c1ccccc1C(=O)O
inactive: [1] | [8]

C#CC(C)(C)NC(=O)c1cc(Cl)cc(Cl)c1
inactive: [7]
active: [1] 10 µM | [9] 1340 nM | [10] 1.43 µM

CSc1nnc(C(C)(C)C)c(=O)n1N
inactive: [16]

O=[N+]([O-])c1cc(C(F)(F)F)c(Cl)c([N+](=O)[O-])c1Nc1ncc(C(F)(F)F)cc1Cl
active: [2] 1.84 µM | [11] 2.91 µM
inactive: [1] | [12]

CCCCSP(=O)(SCCCC)SCCCC
active: [1] 8.52 µM
inactive: [16]

C[Si](Cn1cncn1)(c1ccc(F)cc1)c1ccc(F)cc1
active: [2] 1.04 µM | [10] 1.39 µM | [11] 0.25 µM | [12] 4.13 µM | [13] 519 nM | [4] 4.3 µM | [14] 1.87 µM | [5] 1.23 µM | [15] 1.07 µM
inactive: [9]

CSc1nc(NC(C)C)nc(NC(C)C)n1
active: [1] 5.92 µM | [5] 5.92 µM
inactive: [9] | [7]

C#CCC1=C(C)C(OC(=O)C2C(C=C(C)C)C2(C)C)CC1=O (stereo not given)
active: [9] 10000 nM | [2] 7.23 µM | [5] 7.59 µM | [15] 3.03 µM
inactive: [8] | [11]

CC(COc1ccc(Oc2ccccc2)cc1)Oc1ccccn1 (stereo not given)
inactive: [1]

CCC(=O)Nc1ccc(Cl)c(Cl)c1
active: [1] 2.03 µM | [10] 2.2 µM | [4] 5.39 µM | [5] 4.74 µM
inactive: [3] | [17]

CNc1cnn(-c2cccc(C(F)(F)F)c2)c(=O)c1Cl
inactive: [3] | [14] | [15]
active: [1] 5.43 µM | [5] 2.91 µM

CCOP(=S)(OCC)Oc1ccc([N+](=O)[O-])cc1
active: [1] 2.2 µM | [9] 609 nM | [2] 2.62 µM | [10] 5.89 µM | [11] 2.93 µM | [12] 6.18 µM | [13] 108 nM | [4] 10 µM | [5] 6.9 µM | [15] 2.86 µM
inactive: [16] | [14]

CCCOCC(=Nc1ccc(Cl)cc1C(F)(F)F)n1ccnc1
active: [1] 7.01 µM | [8] 3.77 µM | [9] 101 nM | [16] 6.7 µM | [2] 4.36 µM | [18] 522 nM | [10] 0.955 µM | [11] 0.798 µM | [12] 2.46 µM | [13] 976 nM | [4] 6.88 µM | [14] 3.2 µM | [5] 2.8 µM | [15] 1.7 µM
inactive: [3]

CCOP(=O)(NC(C)C)Oc1ccc(SC)c(C)c1 (stereo not given)
active: [1] 4.84 µM | [11] 6.43 µM | [14] 5.06 µM | [5] 7.98 µM
inactive: [3]

CCNc1nc(Cl)nc(NC(C)(C)C#N)n1
inactive: [8]

CCCSP(=O)(OCC)SCCC
active: [16] 7.87 µM
